Screens (PubChem BioAssay)
Y pestis TopoI: Y. pestis Topo-I inhibition via cleavage products; activity, % at 10 µM; actives 0.064% (n = 360,000); Y. pestis Topo-I cleavage product accumulation, plate reader; AID 504884; in the data active = activity above about 50%, passing the limit was not always enough
PrP 5UTR inh: suppresses PrP 5' UTR mRNA reporter expression | AID 488862 | cell-based PrP 5' UTR mRNA reporter, plate reader | actives 0.35% (n = 340,000) | inhibition, % (no concentration beside the values); in the data active = inhibition above about 52%
Sa RN4220 lethal: kills Staphylococcus aureus RN4220; S. aureus RN4220 growth, OD600, 16 h; inhibition, % (test concentration not listed); actives 0.33% (n = 330,000); AID 1259311; in the data active = inhibition above about 85%
BJeLR viability: BJeLR cell viability loss; BJeLR (HRASV12) viability, CellTiter-Glo ATP luminescence, 48 h; actives 0.17% (n = 300,000); inhibition, % (no concentration beside the values); AID 1554; in the data active = inhibition above about 50%
ugtP null kill: growth inhibition of S. aureus ugtP deletion strain | S. aureus RN4220 ugtP deletion, OD600 growth, 16 h | growth inhibition, % (test concentration not listed) | actives 0.54% (n = 330,000); in the data active = growth inhibition above about 68%
PfHsp40 rescue: compounds rescuing yeast from Plasmodium falciparum HSP40 toxicity; S. cerevisiae expressing PfHsp40, growth rescue, ATP luminescence; growth rescue, % at 12.5 µM; actives 0.68% (n = 340,000); AID 504582; in the data active = growth rescue above about 28%, passing the limit was not always enough;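 note: yeast W303a lacking pdr1 and pdr3 grown in galactose medium; growth measured after three days at 30 °C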
Each line names hits and unclear results; the compound was inactive in the other large screens; ! = not confirmed by another sample. Most compounds without a hit are left out; they make up all but 1.4% or so of the library.

CCOC(=O)/C(C#N)=C1\Nc2ccccc2N=C1N(CC(C)C)CC(C)C	none
COc1ccccc1NC(=O)COC(=O)c1c[nH]c(=O)[nH]c1=O	none
NC1=NCC(Cc2ccc(O)cc2)N1CCc1cccc2ccccc12 (stereo not drawn)	ugtP null kill 100! (no result: Y pestis TopoI, PrP 5UTR inh, BJeLR viability, PfHsp40 rescue)
CC=CC(=O)OCC(=O)Nc1nc2ccc(C)cc2s1	none (no result: Y pestis TopoI, PrP 5UTR inh, BJeLR viability, PfHsp40 rescue)
CC(C)(C)OC(=O)C(Cc1ccccc1)NC(=O)c1nc[nH]c1C(=O)N1CCNCC1 (stereo not drawn)	none (no result: Y pestis TopoI, PrP 5UTR inh, BJeLR viability, PfHsp40 rescue)
CC(C)(C)NC(=O)C(c1ccncc1)N(Cc1ccc(F)cc1)C(=O)c1ccc(-c2ccccc2)[nH]1 (stereo not drawn)	PfHsp40 rescue 66
CC(O)Cc1cn(C(CCCCNC(=O)OC(C)(C)C)C(=O)N2CCN(C(=O)OC(C)(C)C)CC2)nn1 (stereo not drawn)	none (no result: Y pestis TopoI, PrP 5UTR inh, BJeLR viability, PfHsp40 rescue)
C=CCC(CC(=O)N(CCO)Cc1ccccc1)C(=O)NC(COC(=O)C(CC=C)CC(=O)OC(C)(C)C)C(C)(C)C (stereo not drawn)	none (no result: Y pestis TopoI, PrP 5UTR inh, BJeLR viability, PfHsp40 rescue)
O=C(Nc1ccc(Cl)c(Cl)c1)C1=Cc2ccccc2OC1	Sa RN4220 lethal 86, ugtP null kill 98
C#CCOCCOCCOCCNc1nc(N2CCN(C(=O)Cn3cc(CCO)nn3)CC2)nc(N2CCN(C(=O)C(C(C)O)n3cc(CCCCN)nn3)CC2)n1 (stereo not drawn)	none (no result: Y pestis TopoI, PrP 5UTR inh, BJeLR viability, PfHsp40 rescue)
Cc1cc(C)cc(C(=O)NC(=S)Nc2ccc(Cc3ccncc3)cc2)c1	ugtP null kill 87
Oc1ccccc1-[n+]1c(-c2ccccc2)cc(-c2ccccc2)c(O)c1-c1ccccc1	PfHsp40 rescue 42.2
CN1CCN(C(=O)CCCN2C(=O)/C(=C/c3cccc(Br)c3)SC2=S)CC1	BJeLR viability 90.0
CCCNC(=O)c1n[nH]c2c1CC(C(C)(C)CC)CC2 (stereo not drawn)	none (no result: BJeLR viability)
CC(=O)n1cc(C2C=C(C(=O)N3CCOCC3)OC(OCc3ccc(CO)cc3)C2)c2ccccc21 (stereo not drawn)	none (no result: Y pestis TopoI, PrP 5UTR inh, BJeLR viability, PfHsp40 rescue)
Cc1ccc(NS(=O)(=O)c2ccc3[nH]c(=O)sc3c2)cc1	ugtP null kill 100
CCOc1cc(C=O)c(Br)cc1OC1CCCC1	ugtP null kill 87
COc1ccc(C2C(=C(O)c3ccccc3)C(=O)C(=O)N2C)cc1 (stereo not drawn)	none (no result: Y pestis TopoI, PrP 5UTR inh, BJeLR viability, PfHsp40 rescue)
CCC(=O)N(C1=C(NC(C)C)C(=O)c2ccccc2C1=O)C(C)C	none
CCC(=O)Nc1cccc(C2=NOC3(C2)CC(C(N)=O)N(C(=O)CC#N)C3)c1 (stereo not drawn)	none (no result: Y pestis TopoI, PrP 5UTR inh, BJeLR viability, PfHsp40 rescue)
NC(N)=NN=Cc1ccc(OCc2ccccc2)c(OCc2ccccc2)c1	Sa RN4220 lethal 101, ugtP null kill 101 (no result: Y pestis TopoI, PrP 5UTR inh, BJeLR viability, PfHsp40 rescue)
COc1ccc(Cl)cc1NC(=S)NC(=O)c1ccc2c(c1)OCO2	none
CC(=O)Nc1ccc(Oc2nc(-c3ccccn3)nc3ccccc23)cc1	none
COC(=O)c1ccc(-c2ccco2)n1Cc1cccc(C)c1	ugtP null kill 94
CC(C)C(=O)Nc1cccc(NC(=S)NC(=O)c2ccc3c(c2)OCO3)c1	none
Cc1c(C(=O)Oc2cccc3ccccc23)cnn1-c1ccccc1	PfHsp40 rescue 34
O=c1c(CO)cc(CO)cc(CO)c1O	PfHsp40 rescue 422
CCn1c(Nc2ccccc2Cl)nc2ccccc21	none
Cc1cc2oc(=O)cc(CN(C)Cc3ccccc3)c2cc1C(C)C	Y pestis TopoI 64
COc1cccc2c1OC1C(=O)CCC3CN(C)CCC231 (stereo not drawn)	none (no result: Y pestis TopoI, PrP 5UTR inh, BJeLR viability, PfHsp40 rescue)
CC1CN(C(C)CO)C(=O)c2cccc(NC(=O)c3ccncc3)c2OC1CN(C)Cc1ccc(C(=O)O)cc1 (stereo not drawn)	none (no result: Y pestis TopoI, PrP 5UTR inh, BJeLR viability, PfHsp40 rescue)
Cc1cccc(C(=O)NNC(=O)c2c(O)c3ccccc3n(C)c2=O)c1	none
O=C(O)c1cc(-c2ccc(N3CCOCC3)cc2)nn1-c1ccccc1Cl	none
COc1cc(-c2ccc(=O)[nH]n2)ccc1OC(F)F	PfHsp40 rescue 43
Clc1cccc(N/N=C(\Cc2nc3ccccc3[nH]2)c2ccccc2)c1	PfHsp40 rescue 426 (no result: Sa RN4220 lethal, ugtP null kill)
CCCC(=O)NC(c1ccc(N(C)C)cc1)c1ccc2cccnc2c1O (stereo not drawn)	PfHsp40 rescue 410 (no result: Sa RN4220 lethal, ugtP null kill)
Cc1c(C(=O)OCC(=O)N(CC(C)C)c2c(N)n(Cc3ccccc3)c(=O)[nH]c2=O)oc2ccccc12	Y pestis TopoI 82 (no result: BJeLR viability)
